# According to PubChem BioAssay (Tox21):
# Unmarked numbers belong to inactive results. Records with an inconclusive call do not appear. Where a call stands in place of a potency, no number is given. Activity calls are given as the source filed them. Calls come from the whole dose curve; as a rule, active = well fitted curve in the direction sought with a large enough effect in the repeat runs; inconclusive = weak or mixed curves; inactive = no such curve, though single readings can be large; an effect the other way counts as inactive or inconclusive.
# Legend:
# [1] = A CellTox Green Cytotoxicity Assay to monitor cytotoxicity in HEK293 cells - 24 hour (AID 1224875); note: nearly all actives have a fitted effect of over 45% in size; note: potency is the fitted concentration of half-maximal effect; for activity change: series mostly up to about 77 µM
# In short: (§1)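 Cells (HEK293, 600/well) and dye reagent are dispensed together. After 5 h at 37 C, 23 nL compound is pinned in. Plates stay at 37 C for 40 h with fluorescence read at 0h, 8h, 16h, 24h, 32h and 40h.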
# [2] = A CellTox Green Cytotoxicity Assay to monitor cytotoxicity in HepG2 cells - 16 hour (AID 1224876); note: nearly all actives have a fitted effect of over 45% in size; note: potency is the fitted concentration of half-maximal effect
# In short: (§2)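 Cells and non-lytic dye reagent are dispensed together (600 HepG2 cells/well) and incubated 5 h before DMSO compound transfer. Kinetic fluorescence is then recorded in the same wells during 40 h at 37 C.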
# [3] = qHTS RealTime-Glo MT Cell Viability Assay in HepG2 cells - 32 hour (AID 1224877); note: nearly all actives have a fitted effect of over 55% in size
# In short: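 Cells + NanoLuc/prosubstrate dispensed (600 cells/well) → 5 h at 37 C/5% CO2 → compounds in DMSO transferred → 40 h incubation at 37 C, luminescence read at 0, 8, 16, 24, 32, 40 h.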
# [4] = A CellTox Green Cytotoxicity Assay to monitor cytotoxicity in HepG2 cells - 24 hour (AID 1224878); note: nearly all actives have a fitted effect of over 45% in size; note: potency is the fitted concentration of half-maximal effect
# In short: as §2
# [5] = A CellTox Green Cytotoxicity Assay to monitor cytotoxicity in HepG2 cells - 40 hour (AID 1224879); note: nearly all actives have a fitted effect of over 40% in size; note: potency is the fitted concentration of half-maximal effect
# In short: as §2
# [6] = qHTS RealTime-Glo MT Cell Viability Assay in HEK293 cells - 0 hour (AID 1224880); note: top concentration of the series differs between compounds; nearly all actives have a fitted effect of over 45% in size
# In short: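 Real-time viability in HEK293: signal arises when living cells convert a prosubstrate for NanoLuc in the medium, so luminescence tracks viable cell number. Compound (23 nL, DMSO) added 5 h post-seeding; kinetic reads at 0–40 h, 37 C.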
# [7] = A CellTox Green Cytotoxicity Assay to monitor cytotoxicity in HEK293 cells - 32 hour (AID 1224881); note: nearly all actives have a fitted effect of over 40% in size; note: potency is the fitted concentration of half-maximal effect
# In short: as §1
# [8] = A CellTox Green Cytotoxicity Assay to monitor cytotoxicity in HepG2 cells - 0 hour (AID 1224882); note: nearly all actives have a fitted effect of over 35% in size
# In short: as §2
# [9] = A CellTox Green Cytotoxicity Assay to monitor cytotoxicity in HepG2 cells - 32 hour (AID 1224883); note: nearly all actives have a fitted effect of over 50% in size; note: potency is the fitted concentration of half-maximal effect
# In short: as §2
# [10] = A CellTox Green Cytotoxicity Assay to monitor cytotoxicity in HEK293 cells - 8 hour (AID 1224884); note: nearly all actives have a fitted effect of over 35% in size
# In short: as §1
structure (smiles),measurement,setting,value
c1ccc(-c2nc3ccccc3[nH]2)cc1,Potency,[1],inactive
same,Potency,[2],inactive
same,Potency,[3],inactive
same,Potency,[4],inactive
same,Potency,[5],inactive
same,Potency,[6],inactive
same,Potency,[7],inactive
same,Potency,[8],inactive
same,Potency,[9],inactive
same,Potency,[10],inactive
CCc1cccc(CC)c1,Potency,[1],inactive
same,Potency,[2],inactive
same,Potency,[3],inactive
same,Potency,[4],inactive
same,Potency,[5],inactive
same,Potency,[6],inactive
same,Potency,[7],inactive
same,Potency,[8],inactive
same,Potency,[9],inactive
same,Potency,[10],inactive
C/C(=N\[Si](C)(C)C)O[Si](C)(C)C,Potency,[1],inactive
same,Potency,[2],inactive
same,Potency,[3],inactive
same,Potency,[4],inactive
same,Potency,[5],inactive
same,Potency,[6],inactive
same,Potency,[7],inactive
same,Potency,[8],inactive
same,Potency,[9],inactive
same,Potency,[10],inactive
CCCCCc1ccc(O)cc1,Potency,[1],38.9 µM (active)
same,Potency,[2],49 µM (active)
same,Potency,[3],inactive
same,Potency,[4],49 µM (active)
same,Potency,[5],43.6 µM (active)
same,Potency,[6],inactive
same,Potency,[7],34.7 µM (active)
same,Potency,[8],inactive
same,Potency,[9],49 µM (active)
CC/C=C(\C)C=O,Potency,[1],inactive
same,Potency,[2],inactive
same,Potency,[3],inactive
same,Potency,[4],inactive
same,Potency,[5],inactive
same,Potency,[6],inactive
same,Potency,[7],inactive
same,Potency,[8],inactive
same,Potency,[9],inactive
same,Potency,[10],inactive
C/C(=C\c1ccc(C(=O)O)cc1)c1ccc2c(c1)C(C)(C)CCC2(C)C,Potency,[1],inactive
same,Potency,[2],inactive
same,Potency,[3],inactive
same,Potency,[4],inactive
same,Potency,[5],inactive
same,Potency,[6],inactive
same,Potency,[7],inactive
same,Potency,[8],inactive
same,Potency,[9],inactive
same,Potency,[10],inactive
C=CC(=O)OCCOC1C2CCC1C1CC=CC12 (centres undefined),activity change,[1],"0.179% [at 15.8 µM, hits give high values]"
same,cytotoxicity increase,[2],-1.04% [at 15.8 µM]
same,"activity change, negative = cytotoxic",[3],3.75% [at 15.8 µM]
same,cytotoxicity,[4],-5.89% [at 15.8 µM]
same,cytotoxicity increase,[5],-11.6% [at 15.8 µM]
same,"activity change, negative = cytotoxicity",[6],4.39% [at 15.8 µM]
same,cytotoxicity increase,[7],-0.486% [at 15.8 µM]
same,cytotoxicity,[8],-3.66% [at 15.8 µM]
same,cytotoxicity increase,[9],-7.81% [at 15.8 µM]
same,cytotoxicity increase,[10],-0.0811% [at 15.8 µM]
CC(=O)Nc1ccc(N=Nc2cc(C)ccc2O)cc1,Potency,[1],inactive
same,Potency,[2],inactive
same,Potency,[3],inactive
same,Potency,[4],inactive
same,Potency,[5],inactive
same,Potency,[6],inactive
same,Potency,[7],inactive
same,Potency,[8],inactive
same,Potency,[9],inactive
same,Potency,[10],inactive
Clc1cccc(Cl)n1,Potency,[1],inactive
same,Potency,[2],inactive
same,Potency,[3],inactive
same,Potency,[4],inactive
same,Potency,[5],inactive
same,Potency,[6],inactive
same,Potency,[7],inactive
same,Potency,[8],inactive
same,Potency,[9],inactive
same,Potency,[10],inactive
O=C1OCc2ccccc21,Potency,[1],inactive
same,Potency,[2],inactive
same,Potency,[3],inactive
same,Potency,[4],inactive
same,Potency,[5],inactive
same,Potency,[6],inactive
same,Potency,[7],inactive
same,Potency,[8],inactive
same,Potency,[9],inactive
same,Potency,[10],inactive
CC(c1cc(C(C)(C)C)cc(C(C)(C)C)c1O)c1cc(C(C)(C)C)cc(C(C)(C)C)c1O,Potency,[1],inactive
same,Potency,[2],inactive
same,Potency,[3],inactive
same,Potency,[4],inactive
same,Potency,[5],inactive
same,Potency,[6],inactive
same,Potency,[7],inactive
same,Potency,[8],inactive
same,Potency,[9],inactive
same,Potency,[10],inactive
c1ccc2occc2c1,Potency,[1],inactive
same,Potency,[2],inactive
same,Potency,[3],inactive
same,Potency,[4],inactive
same,Potency,[5],inactive
same,Potency,[6],inactive
same,Potency,[7],inactive
same,Potency,[8],inactive
same,Potency,[9],inactive
same,Potency,[10],inactive
O[Si](c1ccccc1)(c1ccccc1)c1ccccc1,Potency,[1],inactive
same,Potency,[2],inactive
same,Potency,[3],inactive
same,Potency,[4],inactive
same,Potency,[5],inactive
same,Potency,[6],inactive
same,Potency,[7],inactive
same,Potency,[8],inactive
same,Potency,[9],inactive
same,Potency,[10],inactive
O=C(O)C[C@H](O)C[C@H](O)/C=C/c1c(C2CC2)nc2ccccc2c1-c1ccc(F)cc1,activity change,[1],"1.41% [at 15.8 µM, hits give high values]"
same,cytotoxicity increase,[2],7.91% [at 15.8 µM]
same,"activity change, negative = cytotoxic",[3],-27.7% [at 15.8 µM]
same,Potency,[4],2.61 µM (active)
same,Potency,[5],2.61 µM (active)
same,"activity change, negative = cytotoxicity",[6],8.78% [at 15.8 µM]
same,cytotoxicity increase,[7],-0.515% [at 15.8 µM]
same,cytotoxicity,[8],0.628% [at 15.8 µM]
same,Potency,[9],2.61 µM (active)
same,cytotoxicity increase,[10],-1.19% [at 15.8 µM]
CCc1cccc(C)c1N(C(=O)C(=O)O)C(C)COC (centres undefined),Potency,[1],inactive
same,Potency,[2],inactive
same,Potency,[3],inactive
same,Potency,[4],inactive
same,Potency,[5],inactive
same,Potency,[6],inactive
same,Potency,[7],inactive
same,Potency,[8],inactive
same,Potency,[9],inactive
same,Potency,[10],inactive
CC(C=O)c1ccccc1 (centres undefined),Potency,[1],inactive
same,Potency,[2],inactive
same,Potency,[3],inactive
same,Potency,[4],inactive
same,Potency,[5],inactive
same,Potency,[6],inactive
same,Potency,[7],inactive
same,Potency,[8],inactive
same,Potency,[9],inactive
same,Potency,[10],inactive
CC(C)(c1ccc(Oc2ccc(N)cc2)cc1)c1ccc(Oc2ccc(N)cc2)cc1,Potency,[1],inactive
same,Potency,[2],inactive
same,Potency,[3],inactive
same,Potency,[4],inactive
same,Potency,[5],inactive
same,Potency,[6],inactive
same,Potency,[7],inactive
same,Potency,[8],inactive
same,Potency,[9],inactive
same,Potency,[10],inactive
C=C[Si](C)(C)Cl,activity change,[1],"-5.65% [at 6.97 µM, hits give high values]"
same,cytotoxicity increase,[2],-13.5% [at 6.97 µM]
same,"activity change, negative = cytotoxic",[3],9.18% [at 6.97 µM]
same,cytotoxicity,[4],-14.5% [at 6.97 µM]
same,cytotoxicity increase,[5],-18.2% [at 6.97 µM]
same,"activity change, negative = cytotoxicity",[6],-5.88% [at 6.97 µM]
same,cytotoxicity increase,[7],-7.47% [at 6.97 µM]
same,cytotoxicity,[8],-6.72% [at 6.97 µM]
same,cytotoxicity increase,[9],-16.4% [at 6.97 µM]
same,cytotoxicity increase,[10],-2.48% [at 6.97 µM]
CC(C)(C)c1cc(CCC(=O)OCCSCCOC(=O)CCc2cc(C(C)(C)C)c(O)c(C(C)(C)C)c2)cc(C(C)(C)C)c1O,Potency,[1],inactive
same,Potency,[2],inactive
same,Potency,[3],inactive
same,Potency,[4],inactive
same,Potency,[5],inactive
same,Potency,[6],inactive
same,Potency,[7],inactive
same,Potency,[8],inactive
same,Potency,[9],inactive
same,Potency,[10],inactive
CCOC(=O)[C@H](C)O,Potency,[1],inactive
same,Potency,[2],inactive
same,Potency,[3],inactive
same,Potency,[4],inactive
same,Potency,[5],inactive
same,Potency,[6],inactive
same,Potency,[7],inactive
same,Potency,[8],inactive
same,Potency,[9],inactive
same,Potency,[10],inactive
CCOc1nc(F)cc2nc(S(=O)(=O)Nc3c(Cl)cccc3C(=O)OC)nn12,Potency,[1],inactive
same,Potency,[2],inactive
same,Potency,[3],inactive
same,Potency,[4],inactive
same,Potency,[5],inactive
same,Potency,[6],inactive
same,Potency,[7],inactive
same,Potency,[8],inactive
same,Potency,[9],inactive
same,Potency,[10],inactive
